Measured values as given in paper PMC4336329 (PLoS ONE, 2015).
Out of some 310,000 compounds screened, about 14,000 (4.5%) showed an effect of 50% or more. The effect is printed as a negative number. The sample as a whole holds a higher share of strong results than the screen did.

target: human ether-à-go-go-related gene (hERG) potassium channel (human, UniProt Q12809); experiment: primary screen, population patch clamp on CHO cells stably expressing hERG; higher = less effect of the substance
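Also: peak tail current of the secondary pulse compared with the same well before compound.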

Sequence of human ether-à-go-go-related gene (hERG) potassium channel (Q12809 whole entry, looked up): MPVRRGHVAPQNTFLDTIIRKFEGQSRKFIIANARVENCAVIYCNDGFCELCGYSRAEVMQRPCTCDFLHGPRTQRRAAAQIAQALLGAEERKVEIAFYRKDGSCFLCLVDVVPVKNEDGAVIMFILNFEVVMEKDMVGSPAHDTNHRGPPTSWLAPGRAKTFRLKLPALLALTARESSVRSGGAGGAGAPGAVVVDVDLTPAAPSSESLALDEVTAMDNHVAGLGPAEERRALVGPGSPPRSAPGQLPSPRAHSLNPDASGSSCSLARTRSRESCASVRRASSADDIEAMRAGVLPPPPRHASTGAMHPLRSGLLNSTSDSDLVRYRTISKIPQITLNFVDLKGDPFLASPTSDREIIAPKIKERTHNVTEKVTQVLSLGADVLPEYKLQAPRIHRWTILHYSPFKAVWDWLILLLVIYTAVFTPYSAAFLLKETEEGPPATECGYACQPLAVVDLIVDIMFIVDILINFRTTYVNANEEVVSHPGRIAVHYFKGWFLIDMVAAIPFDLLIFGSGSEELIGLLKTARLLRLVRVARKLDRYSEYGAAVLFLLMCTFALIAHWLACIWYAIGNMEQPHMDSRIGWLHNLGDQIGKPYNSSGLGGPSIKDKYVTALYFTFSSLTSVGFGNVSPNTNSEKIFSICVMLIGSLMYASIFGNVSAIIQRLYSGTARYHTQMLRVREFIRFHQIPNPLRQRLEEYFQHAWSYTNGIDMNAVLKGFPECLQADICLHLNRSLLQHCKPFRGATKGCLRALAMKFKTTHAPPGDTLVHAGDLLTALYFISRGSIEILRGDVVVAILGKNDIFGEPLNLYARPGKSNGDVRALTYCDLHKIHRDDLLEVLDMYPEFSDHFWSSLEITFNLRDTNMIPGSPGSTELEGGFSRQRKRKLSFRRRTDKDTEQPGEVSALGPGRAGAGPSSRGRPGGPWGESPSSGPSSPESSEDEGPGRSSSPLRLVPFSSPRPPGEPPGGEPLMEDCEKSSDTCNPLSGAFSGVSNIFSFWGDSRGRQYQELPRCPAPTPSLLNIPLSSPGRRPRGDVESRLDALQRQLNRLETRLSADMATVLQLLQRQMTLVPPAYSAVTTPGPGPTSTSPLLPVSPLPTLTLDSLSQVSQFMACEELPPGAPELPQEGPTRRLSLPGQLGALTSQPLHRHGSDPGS

| Structure (SMILES) | hERG current change (%, negative = inhibition) at 10uM [%] |
| --- | --- |
| CN(C)C(=O)c1cc(C(=O)c2ccc(F)cc2Cl)c[nH]1 | 11.4 |
| c1cnc2ccc(C(c3nnnn3C3CCCCC3)N3CCN(C4CCCCC4)CC3)cc2c1 (stereo not shown) | -78.8 |
| NS(=O)(=O)c1ccc(NC(=O)c2c(Cl)cccc2Cl)cc1 | 9.38 |
| O=C(NCCNc1ccc(Cl)cc1[N+](=O)[O-])c1ccccc1F | 3.81 |
| O=C(CSc1nnc2ccc(-c3cccnc3)nn12)Nc1ccc(F)cc1 | -63 |
| COc1ccc(C2/C=C\CN(S(=O)(=O)c3ccc4ccccc4c3)CC(=O)N2Cc2ccc(F)cc2)cc1 (stereo not shown) | 8.33 |
| Cc1nc2c(-c3ccc(F)cc3)c(C)nn2c(C)c1CCC(=O)N1CCN(c2ccc(F)cc2)CC1 | -74.6 |
| Cc1ccc(S(=O)(=O)NCCC2(C(C)C)CCOC(C)(C)C2)cc1 (stereo not shown) | -17.9 |
| NS(=O)(=O)c1ccc(CNC(=O)CC23CC4CC(CC(C4)C2)C3)cc1 | -5.69 |
| CCc1ccc(C(O)(CNCc2ccccc2)c2ccccc2)cc1 (stereo not shown) | -41.6 |
| C=CCn1c(=O)c(C=Nc2cccc([N+](=O)[O-])c2)c(O)n(CCCC)c1=O | -55 |
| CC1(C)CC(NC(=O)c2cc(Cl)ccc2Cl)CC(C)(C)N1 | -1.21 |
| C[C@H]1C(=O)N(C)CCN1Cc1cn(C)nc1-c1ccc(Oc2ccccc2)cc1 | -4.92 |
| CC(C)N(Cc1ccccc1)CC(O)COc1ccc(S(=O)(=O)N2CCOCC2)cc1Cl (stereo not shown) | -32.3 |
| CC1(/[N+]([O-])=C/c2cccc(Cl)c2)CCCCC1=O (stereo not shown) | 4.74 |
| O=C(NCCc1c[nH]c2ccccc12)/C(=C\c1cccnc1)NC(=O)c1ccccc1F | -58.5 |
| Cc1ccc(S(=O)(=O)NCc2ccccc2)cc1C(=O)N(C)CC(=O)Nc1c(Cl)cccc1Cl | -30.4 |
| CC(NC(=O)COc1ccc(S(=O)(=O)N2CCOCC2)cc1)c1ccccc1 (stereo not shown) | -4.63 |
| CCN(C(=O)c1cc2c(=O)n3ccccc3nc2n1C)C1CCCCC1 | 6.65 |
| Cc1nc2ccccc2c2oc(C(=O)N3CCN(C(=O)c4ccco4)CC3)cc12 | -46.7 |
| CN(CC(=O)Nc1ccccc1C(F)(F)F)C(=O)c1cc2c(s1)CCCCC2 | -29.2 |
| Cc1c(C(=O)Nc2cccc(S(=O)(=O)N3CCCC3)c2)oc2ccccc12 | 5.98 |
| O=C(NCc1ccncc1)c1ccc(Cl)c(S(=O)(=O)N2CCOCC2)c1 | 12.4 |
| O=S(=O)(N/N=C\c1ccc(-c2ccccc2Cl)o1)c1ccccc1 | 10.4 |
| COc1ccc2cc(CN(CC3CCCO3)S(=O)(=O)c3ccc(C(C)=O)cc3)c(=O)[nH]c2c1 (stereo not shown) | -11.4 |
| Cl.NC(=NCCc1ccccc1)NC(=O)c1cc(Cl)ccc1O | -2.39 |
| O=C1CCC([N+](=O)[O-])C(C2CC=CCC2)N1 (stereo not shown) | 4.76 |
| CCOCCCNS(=O)(=O)c1cc2[nH]c3c(c2cc1C)C(=O)CC(C)(C)C3 | -6.44 |

| Structure (SMILES) | hERG current change (%, negative = inhibition) at 10uM [%] |
| --- | --- |
| CNC(=S)N/N=C/c1cccc(OCc2ccccc2F)c1 | 18.3 |
| COc1cccc(NC(=S)N2CCN(C/C=C/c3ccccc3)CC2)c1 | -44.7 |
| CCOC(=O)C1(CC2CCCCO2)CCN(Cc2cc(F)ccc2-n2cccn2)CC1 (stereo not shown) | -57.1 |
| COCCn1c(C)cc(C(=O)CSc2nnnn2C2CCCC2)c1C | -69 |
| CCOC(=O)c1cnc(SC)nc1Oc1cccc(NS(=O)(=O)c2ccc(C)cc2)c1 | -6.83 |
| COc1cccc(Nc2ncc(C(=O)O)c3ccccc23)c1 | -1.48 |
| Cc1ccc(O)c(C2=Nc3ccccc3N=C(c3cccs3)C2)c1 | 12 |
| O=c1c2cc3c(cc2[nH]c(=S)n1CCN1CCOCC1)OCO3 | 9.66 |
| O=c1c2ccccc2nc2n1C(CSCc1ccc(Cl)cc1Cl)CS2 (stereo not shown) | -21.8 |
| CN(C(=O)CSc1nc2cc([N+](=O)[O-])ccc2n1-c1ccc(F)cc1)C1CCS(=O)(=O)C1 (stereo not shown) | 2.56 |
| COc1ccc(CNC(=O)C/C(C)=N/NC(=O)Cc2ccc(OC)cc2)cc1 | 3.39 |
| Cc1ccc(CS(=O)Cc2ccc(C(=O)N3CCN(c4ccccc4)CC3)o2)cc1 (stereo not shown) | -14.8 |
| CCN1/C(=C/c2cccc[n+]2C)Sc2ccc(OC)cc21.[I-] | -67.3 |
| CN1CCN(C(=O)c2cc3ccccc3oc2=O)CC1 | 6.08 |
| O=C(c1cc(=O)[nH]c2ccccc12)N1CCN(c2cccc(C(F)(F)F)c2)CC1 | -27.1 |
| COc1ccc(OC)c(C2C(C(C)=O)=C(O)C(=O)N2CCN2CCOCC2)c1 (stereo not shown) | -6.92 |
| Cc1ccc2c(c1)C1CN(C)CCC1N2S(=O)(=O)c1cccc(F)c1 (stereo not shown) | -11.5 |
| COc1ccc(N2CCN(C(=S)NCCc3ccccc3)CC2)cc1 | -5.71 |
| Cc1ccc(CNC(=O)C2CCN(S(=O)(=O)c3ccc(Br)s3)CC2)cc1 | 3.77 |
| CCOC(=O)COc1cc(O)c2c(=O)cc(-c3ccccc3)oc2c1 | 12 |
| COc1ccc(CCNC(=O)c2ccc3ccccc3n2)cc1 | -5.65 |
| COc1ccc(CNCCC(c2ccc(OC(C)C)cc2)c2ccccc2OC)cc1 (stereo not shown) | -66.1 |
| Cc1ccc(S(=O)(=O)N2CCOCC2)cc1NC(=O)COC(=O)CCn1c(C)csc1=O | 2.85 |
| CCOc1ccc(-c2nnc(-c3ccccc3)n2-c2ccccc2)cc1 | -18.8 |
| Cc1ccc(NC(=O)CN(C)C2CCCCC2)cc1Br.Cl | -28.8 |
| CC(=O)Nc1ccc(SC[C@H](Cc2ccccc2)N2CCN(CCc3ccccc3)CCC2=O)cc1 | -55.9 |
| Cc1ccc(C(=O)N/C(=C\c2ccc(Cl)cc2)C(=O)NCCCN2CCOCC2)cc1 | -72.5 |
